{
  "source": "PubChem BioAssay (Tox21)",
  "note": "Results filed as inconclusive are left out. Where a call stands in place of a potency, no number is given. Active and inactive are the calls of the source. Calls follow the shape of the dose curve; as a rule, active = well fitted cell-killing curve with a large enough effect in the repeat runs; inconclusive = weak or mixed curves; inactive = no such curve, though single readings can be large or run the other way. Potency is read from the fitted curve at half-maximal effect.",
  "data": [
    {"experiment": "qHTS assay to identify small molecule antagonists of the androgen receptor (AR) signaling pathway - cell viability counter screen (AID 743033; also: nearly all actives have a fitted effect of over 45% in size)", "details": "AR-bla HEK293 viability, CellTiter-Glo luminescence, 16 h; series mostly up to 58.5 µM", "source_text": "National Center for Advancing Translational Sciences [NCATS]\nNIH Chemical Genomics Center [NCGC]\nU.S. Environmental Protection Agency [EPA]\nNational Institutes of Environmental Health Sciences [NIEHS]\nNational Toxicology Program [NTP]\nU.S. Food and Drug Administration [FDA]\nAndrogen receptor (AR), a nuclear hormone receptor, plays a critical role in AR-dependent prostate cancer and other androgen related diseases. Endocrine disrupting chemicals (EDCs) and their interactions with steroid hormone receptors like AR may cause disruption of normal endocrine function as well as interfere with metabolic homeostasis, reproduction, developmental and behavioral functions. To identify the compounds that inhibit AR signaling, GeneBLAzer AR-UAS-bla-GripTite cell line (Invitrogen, Carlsbad, CA, USA) containing a beta-lactamase reporter gene under control of an Upstream Activator Sequence (UAS) stably integrated into HEK293 cells was used to screen the Tox21 10K compound library. The cytotoxicity of the Tox21 compound library against the AR-bla cell line was tested in parallel by measuring the cell viability using CellTiter-Glo assay in the same wells.\nTox21 Assay Protocol Summary:\nAR-bla cells were dispensed at 2,000 cells/5 uL of assay medium per well into black wall/clear-bottom 1536-well plates using a Multidrop Combi (ThermoFisher Scientific, Waltham, MA) dispenser. After the assay plates were incubated at a 37C and 5% CO2 for 4 hr, 23 nL of compounds dissolved in DMSO, positive controls or DMSO only was transferred to the assay plate by a Pintool station (Kalypsys, San Diego, CA), followed by addition of 1 uL of agonist (R1881) in culture medium using a Bioraptr Flying Reagent Dispenser (FRD) workstation (Beckman Coulter, Indianapolis, IN, USA). The plates were incubated at a 37C and 5% CO2 for 16 h. After 1 uL of LiveBLAzerTM B/G FRET substrate was added using a Bioraptr FRD, the plates were incubated at room temperature for 2 h and fluorescence intensity was measured by an Envision plate reader (PerkinElmer, Shelton, CT). For cell viability readout that measures cytotoxicity, 4 ul/well of CellTiter-Glo reagent was added into the assay plates using a Bioraptr FRD. After 30 min incubation at room temperature, the luminescence intensity in the plates was measured using a ViewLux (PerkinElmer) plate reader.", "values": [
      {"smiles": "NCCC(=O)[N-][C@@H](Cc1cnc[nH]1)C(=O)O.[Zn]", "Potency": "inactive"},
      {"smiles": "CCSc1ccc2c(c1)N(CCCN1CCN(C)CC1)c1ccccc1S2", "Potency": "inactive"},
      {"smiles": "O=C1NC(=O)[C@H]2[C@@H]1[C@@H]1C=C[C@H]2C1", "Potency": "inactive"},
      {"smiles": "OCCO[C@@H]1[C@@H](O)[C@H](O)[C@@H](CO)O[C@@H]1O", "Potency": "inactive"},
      {"smiles": "CCN(CC)c1ccc(N=Nc2ccc(S(=O)(=O)N(C)C)cc2)c(S(=O)(=O)NCC[n+]2ccccc2)c1", "Potency": "inactive"},
      {"smiles": "Cc1onc(-c2ccccc2)c1C(=O)N[C@@H]1C(=O)N2[C@@H]1SC(C)(C)[C@@H]2C(=O)O", "Potency": "inactive"},
      {"smiles": "C[C@H](N)C(=O)N[C@@H](C)P(=O)(O)O", "Potency": "inactive"},
      {"smiles": "CCCCc1cc2c(=O)c(C(=O)OC)c[nH]c2cc1OCc1ccccc1", "Potency": "inactive"},
      {"smiles": "O=C(Cc1cccs1)N[C@@H]1C(=O)N2C(C(=O)[O-])=C(C[n+]3ccccc3)CS[C@H]12", "Potency": "inactive"},
      {"smiles": "Cc1ncc(COP(=O)(O)O)c(CN)c1O", "Potency": "inactive"},
      {"smiles": "N[C@H](CC(=O)O)C(=O)O", "Potency": "inactive"},
      {"smiles": "O=C(OCCO)c1ccccc1O", "Potency": "inactive"},
      {"smiles": "CO[C@H]1C=CO[C@@]2(C)Oc3c(C)c(O)c4c(O)c(c(/C=N/N5CCN(C6CCCC6)CC5)c(O)c4c3C2=O)NC(=O)/C(C)=C\\C=C[C@H](C)[C@H](O)[C@@H](C)[C@@H](O)[C@@H](C)[C@H](OC(C)=O)[C@@H]1C", "Potency": "inactive"},
      {"smiles": "O=C1/C(=C\\c2cccs2)CCC/C1=C\\c1cccs1", "Potency": "inactive"},
      {"smiles": "CCCCC[C@H](O)/C=C/[C@@H]1[C@H]2C/C(=C/CCCC(=O)O)O[C@H]2C[C@H]1O", "Potency": "inactive"},
      {"smiles": "COc1cc(NCCCC(C)N)c2ncccc2c1", "note": "(stereo not given)", "Potency": "inactive"},
      {"smiles": "Oc1cc(O)cc(O)c1", "Potency": "inactive"},
      {"smiles": "CO[C@@H]1[C@@H](O[C@@H]2O[C@H](C)[C@@H](O[C@H]3C[C@@](C)(O)[C@@H](OC(=O)CC(C)C)[C@H](C)O3)[C@H](N(C)C)[C@H]2O)[C@@H](CC=O)C[C@@H](C)[C@@H](O)/C=C/C=C/C[C@@H](C)OC(=O)C[C@H]1O", "Potency": "inactive"},
      {"smiles": "NC(=O)OCC(O)COc1ccc(Cl)cc1", "note": "(stereo not given)", "Potency": "inactive"},
      {"smiles": "C=CCSSSCC=C", "Potency": "inactive"},
      {"smiles": "O=C(O)c1ccc(NC(=O)[C@H](Cc2ccc(O)cc2)NC(=O)c2ccccc2)cc1", "Potency": "inactive"},
      {"smiles": "C[C@@H]1C[C@H]2[C@@H]3CCC4=CC(=O)C=C[C@]4(C)[C@@]3(F)[C@@H](O)C[C@]2(C)[C@@]1(O)C(=O)COC(=O)c1cccc(S(=O)(=O)O)c1", "Potency": "inactive"},
      {"smiles": "CCCC(CCC)C(N)=O", "Potency": "inactive"},
      {"smiles": "CC(=O)O[C@H]1CC[C@@]2(C)C(=CC[C@H]3[C@@H]4CC[C@H](C(C)=O)[C@@]4(C)CC[C@@H]32)C1", "Potency": "inactive"},
      {"smiles": "CCCCCCCCCCCCCCCC(=O)OC[C@@H](O)[C@H]1OC[C@H](O)[C@H]1O", "Potency": "inactive"},
      {"smiles": "CC[C@@H](C(=O)[C@@H](C)[C@@H](O)[C@H](C)[C@@H]1O[C@@H]([C@@H](CC)C(=O)O)CC[C@@H]1C)[C@H]1O[C@]2(C=C[C@@H](O)[C@]3(CC[C@@](C)([C@H]4CC[C@](O)(CC)[C@H](C)O4)O3)O2)[C@H](C)C[C@@H]1C", "Potency": "1.51 µM (active)"},
      {"smiles": "N[C@H](CCC(=O)O)C(=O)O", "Potency": "inactive"},
      {"smiles": "NC[C@@H]1O[C@H](O[C@H]2[C@@H](O)[C@H](O[C@@H]3[C@@H](O)[C@H](N)C[C@H](N)[C@H]3O[C@H]3O[C@H](CN)[C@@H](O)[C@H](O)[C@H]3N)O[C@@H]2CO)[C@H](N)[C@@H](O)[C@@H]1O", "Potency": "inactive"},
      {"smiles": "CC1CCC(NC(=O)N(CCCl)N=O)CC1", "note": "(stereo not given)", "Potency": "inactive"},
      {"smiles": "COCC1=C(C(=O)OC(C)OC(=O)OC(C)C)N2C(=O)[C@@H](NC(=O)/C(=N\\OC)c3csc(N)n3)[C@H]2SC1", "note": "(stereo not given in full)", "Potency": "inactive"},
      {"smiles": "C=C[C@]1(C)C[C@@H](OC(=O)CO)[C@]2(C)[C@H](C)CC[C@]3(CCC(=O)[C@H]32)[C@@H](C)[C@@H]1O", "Potency": "inactive"},
      {"smiles": "CC(=O)O[C@H]1C(=O)[C@@]2(C)[C@H]([C@H](OC(=O)c3ccccc3)[C@]3(O)C[C@H](OC(=O)[C@H](O)[C@@H](NC(=O)c4ccccc4)c4ccccc4)C(C)=C1C3(C)C)[C@]1(OC(C)=O)CO[C@@H]1C[C@@H]2O", "Potency": "0.952 µM (active)"},
      {"smiles": "CC(=O)O[C@H]1C[C@@H]2CC[C@@H]3[C@H](CC[C@@]4(C)[C@H]3C[C@H](N3CC[N+](C)(C)CC3)[C@@H]4OC(C)=O)[C@@]2(C)C[C@@H]1N1CC[N+](C)(C)CC1", "Potency": "inactive"},
      {"smiles": "Cc1cc(C)c(NC(=O)C[C@H](CC(=O)O)c2cccc3ccccc23)c(C(=O)N2CCC3(CCCC3)CC2)c1", "Potency": "inactive"},
      {"smiles": "O=S(=O)(O)c1cc(O)c2c(N=Nc3ccc(Nc4ccccc4)c4c(S(=O)(=O)O)cccc34)cc(S(=O)(=O)O)cc2c1", "Potency": "inactive"},
      {"smiles": "CCCCCCCCCCCCCCCCCC(=O)OC[C@@H](O)[C@H]1OC[C@H](O)[C@H]1O", "Potency": "inactive"},
      {"smiles": "Nc1c(Br)cc(Br)cc1CNC1CCC(O)CC1", "note": "(stereo not given)", "Potency": "inactive"},
      {"smiles": "CC(=O)Nc1ccc(OC(=O)c2ccccc2O)cc1", "Potency": "inactive"},
      {"smiles": "COc1ccc(CNCC(O)COc2ccc3[nH]c(=O)ccc3c2)cc1OC", "note": "(stereo not given)", "Potency": "inactive"},
      {"smiles": "CCCC(=O)N1CCCN(c2nc(N)c3cc(OC)c(OC)cc3n2)CC1", "Potency": "inactive"}
    ]}
  ]
}
